Data on 93 compounds can be found in PubChem BioAssay AID2314 (National Center for Advancing Translational Sciences (NCATS), 2010).

Where “and” joins values, the source holds several entries; their conditions need not be identical. Equal values may be shown once. Hit rate of the full screen: of about 300,000 compounds, about 37,000 (12%) were called active. Many of the other results were omitted from the sample, so actives are more common in it than they were. Unmarked numbers belong to inactive results. No stated cut-off is given here; in the data, active means max response mostly above about 13% (no sharp cut-off); inactive means mostly below about 14%.

A short description of the assay: Cycloheximide Counterscreen for Small Molecule Inhibitors of Shiga Toxin. Further: read at 38.3 µM for the half of the compounds with a filed dose; 0% is about no effect. The note with it: cell reporter, cycloheximide protein synthesis inhibition counterscreen; active compounds read high. A general note: The purpose of a counterscreen is to sort out artefacts and off-target activity.
As to `COC(=O)c1ccc(CNC(=O)C2CCC(=O)N(Cc3cccc(F)c3)C2)cc1` (stereo not drawn), the max response was 0.912%.
Consider `Cc1cccc(N2CCN(C(=O)CN(C)S(=O)(=O)c3ccc4c(c3)CCC(=O)N4)CC2)c1C`, for which the max response is -5.43%.
Take `COc1ccccc1N(CC(=O)N/N=C(\C)c1ccccc1O)S(=O)(=O)c1ccc(C)cc1`: the max response was -1.67%.
Then `CC(=O)Nc1ccccc1OC(=O)N1CCOCC1`, with 11.6%; and `CC(C)(C)NCc1cc(Br)ccc1OC1CCCC1`, with -4.63%; and `O=C(NCCCN1CCOCC1)c1ccc2c(c1)N(Cc1cccc(F)c1)C(=O)c1ccccc1S2`, with -7.81%.
As for `CCN1C(=NCC(C)C)N[C@@H](CCc2ccccc2)[C@H](C(=O)NCC(C)C)[C@H]1C`, the max response was 0.929% and -2.38%.
On to `CCOC(=O)Cc1csc(NC(=O)C(C)(C)C)n1`, for which the max response is 26.6% (active).
On to `CNC(=S)N/N=C/c1cn(Cc2ccc(C)cc2)c2ccccc12`, for which the max response is 3.75%.
Next, `COC(=O)c1c(C)oc(C)c1S(=O)(=O)NCc1ccc(Cl)cc1`: -1.57%; `COc1ccccc1/C=C/C=N/NC(=O)CN1CCN(Cc2ccccc2)CC1`: -1.49%; `COc1ccc(/C=C/c2nnc(NC(=O)C(C)C)s2)cc1`: 13.9% (active).
As for `COc1ccc(N2CCN(S(=O)(=O)c3ccc4c(c3)NC(=O)C(C)C(=O)N4)CC2)cc1` (stereo not drawn), the max response was -1.38%.
Next, `COC(=O)c1cc2occc2n1Cc1nc(-c2ccccc2C)oc1C`: -1.91%.
Then `CC1(C)CC(=O)c2c(n(S(=O)(=O)c3ccccc3)c3ccc(NS(=O)(=O)c4ccccc4)cc23)C1`, with -1.24%.
Then `CC(=O)Nc1ccc(NC(=O)c2sc3nc4c(c(-c5ccc(C)cc5)c3c2N)CCC4)cc1`, with 0.359%.
`CCOC(=O)N1CCC(N2Cc3cccc(C(=O)Nc4c(C)cccc4CC)c3C2=O)CC1`: the max response is -3.86%.
`CCc1cc(C(=O)c2ccc(OC)cc2)c(NC(=O)CN2CCN(C)CC2)s1`: the max response was -1.85%.
With `CC(C)Cc1cc(C(=O)NCCc2ccccc2)no1`, the max response is 53.1% (active).
Then `Cc1ccc(Oc2ccc(N)cc2)cc1`, with 14.2% (active); and `Cc1nn(C)cc1C(=O)Nc1ccccc1Br`, with 9.35%; and `Cc1ccc(-n2nc(C)c(/C=N/NC(=O)c3cccs3)c2Cl)cc1`, with 41.5% (active).
Next, `Cc1cccc(NC(=O)Nc2nnc(-c3ccccc3)o2)c1`: 2.04%; `O=C(Cn1cncn1)N/N=C/c1c2ccccc2cc2ccccc12`: 10.8%; `CCc1cccc(NC(=S)N(CCN(C)C)C2CCN(C(C)C)CC2)c1`: -3.94%.
In the case of `O=C(NCCCN1CCCCCC1)c1ccc(N2CCCC2=O)cc1`, the max response is -4.57%.
Regarding `CCOC(=O)CSc1ccccn1`, the max response is -1.11%.
As for `O=c1c(-c2cccc(Cl)c2)c[nH]n1-c1ccccc1`, the max response was 69.9% (active).
In the case of `CC(C)C(=O)N1CCC2(CC1)Oc1ccc(F)cc1C(=O)C21CC(c2ccccc2)=NO1` (stereo not drawn), the max response is -2.77%.
As for `O=[N+]([O-])c1ccccc1/C=C/CN1CCC(O)CC1`, the max response is 0.466%.
On to `CCC(C)N1CC(=O)N2Cc3[nH]c4ccccc4c3C[C@H]2C1=O` (stereo partly drawn), for which the max response was -5.44%.
Then `CC(=O)c1cc(C#N)c(N2CCCCC2)nc1C`, with 2.13%; and `COc1cccc(CNC(=O)c2cccnc2Sc2ccc(Cl)cc2)c1`, with 0.861%; and `CC(=O)Nc1ccc(CN2CCN(Cc3ccc(F)c(F)c3)C(CCO)C2)cc1` (stereo not drawn), with -0.733%.
Take `COc1ccc(/C=C/C(=O)c2ccc(NS(=O)(=O)c3ccc(C)cc3)cc2)cc1O`: the max response is -1.98%.
Regarding `COc1ccccc1CNS(=O)(=O)c1ccc2c(c1)NC(=O)CS2`, the max response is 30.5%.
As to `COc1ccccc1CNC(=O)[C@@H]1CCCN1C(=O)[C@@H]1Cc2ccccc2CN1C(=O)OC(C)(C)C`, the max response was 8.54%.
With `CCOC(=O)C1(Cc2cccc(OC)c2)CCCN(C(=O)CCSC)C1` (stereo not drawn), the max response was 28.4% (active).
Next, `NNc1nc2c(Cl)cccc2s1`: 53.2% (active).
On to `O=C(Nc1ccc(N2CCCC2=O)cc1)c1cncc(Br)c1`, for which the max response is 1.75%.
Next, `COC(=O)c1sccc1NN1C(=O)c2ccccc2C1=O`: 28.6% (active); `COc1ccc(-n2c(C)cc(C(=O)CN3C(=O)NC4(CCc5ccccc54)C3=O)c2C)cc1` (stereo not drawn): 3.03%.
For `COCCCNC(=S)NCCNc1nc2cc(C)c(C)cc2cc1C#N`, the max response is 26%.
For the compound `CC(C)S(=O)(=O)c1csc(NC(=O)Nc2ccc(Cl)cc2)c1Cl`, the max response is 17.4% (active).
In the case of `COc1cccc(CN2CCN(Cc3ccc4cccc(F)c4n3)CC2CCO)c1` (stereo not drawn), the max response was -3.47%.
As for `COc1ccc(Nc2nc(N)nc(CSC(=S)N3CCC(C)CC3)n2)cc1`, the max response was 47.2% (active).
Consider `COc1ccc(CNC(=O)c2ccc(Br)s2)cc1OC`, for which the max response was 10.2%.
Then `CCOC(=O)N1CCN(C(=O)COCc2cc(-c3ccc4c(c3)OCO4)on2)CC1`, with 9.44%; and `COc1ccc(CC(=O)Nc2cc(S(=O)(=O)N3CCCCC3)ccc2N2CCN(C)CC2)cc1`, with -2.16%.
As for `COc1cc(OC)c2c(c1C(CCN1CCCCC1)c1ccc(N(C)C)cc1)OC(=O)CC2c1ccc(N(C)C)cc1` (stereo not drawn), the max response was -4.1%.
Turning to `Cc1ccc(C(=O)O/N=C(\N)c2ccccn2)cc1Cl`, the max response is 13.6%.
Consider `O=Cc1c(N2CCN(c3cccc(Cl)c3)CC2)nc2ccccn2c1=O`, for which the max response was 3.1%.
Consider `CCCNC(=O)c1ccc(N2CCC3(CC2)CC(c2ccc(Cl)cc2)=NO3)c([N+](=O)[O-])c1`, for which the max response is -0.889%.
Take `Cc1ccc(S(=O)(=O)N2CCN(C(=O)c3cccs3)CC2)cc1`: the max response is -2.84%.
Take `Cc1cccc2c1-c1sc(C(=O)NCCCN3CCc4ccccc4C3)cc1CO2`: the max response was 1.19%.
For `Cc1ccc(COc2ccc(/C=N/NC(=O)CN3CCCCC3)cc2)cc1`, the max response is 32.7% (active).
Then `Cn1cnc2c1c(=O)n(Cc1ccccc1C#N)c(=O)n2C`, with 7.66%.
In the case of `CN1CCN(c2ccc(NC(=O)c3ccc4c(c3)OCCO4)cc2Cl)CC1`, the max response is 39.3% (active).
As for `CCN(CC)c1ccc([N+](=O)[O-])c2cccnc12`, the max response is 0.792%.
Take `Cc1ccc(-c2csc(NNC(=O)c3ccccc3)n2)cc1`: the max response was -2.93%.
As to `COc1cc(NC(=O)c2cccnc2SC)cc(OC)c1`, the max response is -1.86%.
On to `CN1C=CC=C/C1=C1\SC(=S)N(Cc2ccccc2)C1=O`, for which the max response was 3.74%.
With `COc1cccc(N(C(=O)c2snc(C(N)=O)c2N)C(C(=O)NCC2CCCO2)c2c[nH]c3ccccc23)c1` (stereo not drawn), the max response is -2.27%.
Turning to `Cn1c(CO)cnc1SCc1ccccc1`, the max response is 21.1% (active).
On to `O=C(COC(=O)c1ccccc1)Nc1ccccc1Sc1ccccc1`, for which the max response is 9.64%.
As to `O=C(Nc1ccncc1)c1cc2ccccc2o1`, the max response is 22.3% (active).
Turning to `CC(NC(=O)COC(=O)C1CCN(S(=O)(=O)c2ccccc2C(F)(F)F)CC1)c1ccccc1` (stereo not drawn), the max response was -0.765%.
As for `COc1ccc(F)cc1C(=O)C1CCCN(C(=O)CCc2ccccn2)C1` (stereo not drawn), the max response is 7.94%.
Next, `O=C(Nc1ccc([N+](=O)[O-])cc1)OCCc1ccccn1`: 19% (active); `CCCOc1ccc2c3c(c(=O)oc2c1OCCC)CCC3`: -3.41%.
In the case of `O=C(OCc1ccc([N+](=O)[O-])cc1)C1CC(=O)N(Cc2ccccc2Cl)C1` (stereo not drawn), the max response is 5.26%.
Take `Cc1cccc(NC(=O)Nc2ccc(OCc3ccccc3)cc2)n1`: the max response is -4.06%.
For the compound `CC(=O)c1cccc(NC(=O)c2ccncc2)c1`, the max response is 7.01%.
For `Cc1cc(=O)n2[nH]c(-c3sccc3-n3c(C)ccc3C)cc2n1`, the max response is 5.31%.
Turning to `CCOc1cc(CN2CCN(C(=O)CC(C)C)CC2)ccc1OC`, the max response was -2.09%.
Consider `O=C1CC(c2cccc(Cl)c2)CC(O)=C1C=Nc1ccccc1` (stereo not drawn), for which the max response was -1.34%.
For `Cc1cccn2c(=O)c(/C=C(\C#N)C(N)=O)c(N3CCCCCC3)nc12`, the max response is 12.8%.
Consider `O=C(NC(Cc1c[nH]c2ccccc12)C(=O)N/N=C/c1ccc(Br)cc1)c1cccs1` (stereo not drawn), for which the max response was 1.73%.
`CC(=O)OCCN(CCCn1c(-c2ccncc2)nc2ccccc21)c1nc(-c2ccc(C)cc2)cs1`: the max response is -0.764%.
As to `Cc1[nH]c2ccccc2c1C(=O)CN1CC(C)CC(C)C1` (stereo not drawn), the max response was -1.83%.
As for `Cc1ccc(-c2csc(N3CCN(c4cc5c(cc4Cl)nc(-c4ccncc4)n5CCOCCO)CC3)n2)cc1`, the max response was -1.79%.
Regarding `Cc1ccc(-c2noc(CSc3nnc(-c4cccs4)n3C)n2)cc1`, the max response was 5.33%.
With `Cc1ccc(C(C)(C)C)c(OCCCCN2CCCC2)c1`, the max response was -1.44%.
With `O=C(COc1cc2oc(=O)c3c(c2cc1Cl)CCC3)NCCCN1CCOCC1`, the max response was 6.01%.
Consider `COc1ccccc1Nc1cc(C(=O)NCCCN(C)C2CCCCC2)c2ccccc2n1`, for which the max response is -15.5%.
Turning to `COC(=O)C(C)C1Sc2ccccc2NC1=O` (stereo not drawn), the max response was -1.04%.
On to `S=c1[nH]cc(-c2ccc(Cl)cc2)n1-c1ccccc1`, for which the max response was 9.09%.
As for `Cc1ccc(S(=O)(=O)NCCSC(C)(C)C)cc1`, the max response is 1.94%.
On to `CN(Cc1ccccc1Cl)C(=O)C1CCC(=O)N(CCc2cccc(F)c2)C1` (stereo not drawn), for which the max response was 10%.
On to `COc1cc(CC(=O)Nc2nc(-c3ccc(F)c(F)c3)cs2)cc(OC)c1OC`, for which the max response is -5.65%.
Turning to `Cc1cccc(CSc2nnc(C)c(=O)n2N)c1`, the max response was -1.39%.
Take `COc1cccc(N(CC(=O)NCc2ccccc2)C(=O)CCC(=O)Nc2nccs2)c1`: the max response is -5.29%.
Next, `COC(=O)C(C)n1cnc2c(nnn2-c2cccc(Cl)c2)c1=O` (stereo not drawn): -1.58%.
